The nature of assay [1]: Nuclear factor erythroid 2-related factor 2/antioxidant responsive element (Nrf2/ARE) small molecule agonists: qHTS cell viability counter screen in human keratinocytes (AID 1919968; active = well fitted curve in the direction sought with a large enough effect in the repeat runs; an effect the other way counts as inactive or inconclusive; also: nearly all actives have a fitted effect of over 55% in size; also: potency is read from the fitted curve at half-maximal effect). A digest of the protocol: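 CellTiter-Fluor fluorescence, read 1 h after reagent, gave viability in the same wells as the ARE-luciferase assay. KeratinoSens cells (1,500/well) had 23 h compound exposure at 37 C/5% CO2 following 5 h plating.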

A short description of assay [2]: Nuclear factor erythroid 2-related factor 2/antioxidant responsive element (Nrf2/ARE) small molecule agonists: luciferase reporter gene qHTS assay in human keratinocytes (AID 1919969). Also: nearly all actives have a fitted effect of over 35% in size. Also: potency is read from the fitted curve at half-maximal effect.
Assay [3] addresses Gonadotropin-releasing hormone receptor (Homo sapiens) (UniProt P30968). Description: Human gonadotropin-releasing hormone receptor (GnRHR) small molecule agonists, calcium flux assay in GnRHR-HEK293 cells (AID 1920063). Also: nearly all actives have a fitted effect of over 35% in size. The method in brief:
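Agonist mode: compounds at 15 concentrations, in triplicate, went onto calcium dye-loaded GnRHR-HEK293 cells. Intracellular calcium was then followed as 480/540 nm fluorescence at 1 s intervals over 3 min.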

In assay [4] the target is KiSS-1 receptor (Homo sapiens) (UniProt Q969F8). Description: Human kisspeptin (KISS1R) small molecule agonists, calcium flux assay in KISS1R-HEK293 cells (AID 1920064; active = well fitted curve in the direction sought with a large enough effect in the repeat runs; an effect the other way counts as inactive or inconclusive). A digest of the protocol: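 Agonist mode: intracellular calcium rise tracked at 1 s intervals over 3 min (480/540 nm) immediately after compound addition to dye-loaded KISS1R-HEK293 stable cells. Each compound tested at 15 concentrations in triplicate.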
Sequence of KiSS-1 receptor (Homo sapiens) (Q969F8 whole entry, looked up): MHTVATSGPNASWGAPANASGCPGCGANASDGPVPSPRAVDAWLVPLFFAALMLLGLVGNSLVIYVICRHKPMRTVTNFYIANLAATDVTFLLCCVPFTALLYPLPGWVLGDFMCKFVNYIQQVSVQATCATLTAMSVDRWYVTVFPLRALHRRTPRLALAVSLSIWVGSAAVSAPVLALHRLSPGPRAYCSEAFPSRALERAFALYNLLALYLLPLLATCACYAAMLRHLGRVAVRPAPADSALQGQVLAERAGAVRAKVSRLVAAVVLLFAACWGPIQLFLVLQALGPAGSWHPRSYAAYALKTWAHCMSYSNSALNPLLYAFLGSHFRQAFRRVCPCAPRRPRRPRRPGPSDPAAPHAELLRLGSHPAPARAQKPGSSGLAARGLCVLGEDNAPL

Assay [5] is described as follows: G protein-coupled receptor (GPCR) small molecule agonists, calcium flux assay: HEK293 wild type cell line counter screen (AID 1920065). A digest of the protocol:
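Calcium flux counter screen: compound added in agonist mode at 15 concentrations in triplicate to dye-loaded parental HEK293 cells. Fluorescence (480/540) read kinetically for 3 min; ATP served as positive control.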

A short description of assay [6]: p53 small molecule agonists, cell-based qHTS assay with human liver microsomes: qHTS cell viability counter screen (AID 1963579). Also: nearly all actives have a fitted effect of over 45% in size. Also: potency is read from the fitted curve at half-maximal effect. A digest of the protocol:
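Metabolically activated exposure: compounds, human liver microsomes and NADPH (0.5 mg/mL final apiece) were added to p53RE-bla cells seeded 5 h earlier, left 16 h at 37 C, and then assessed for viability by CellTiter-Glo luminescence.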

The nature of assay [7]: p53 small molecule agonists, cell-based qHTS assay with rat liver microsomes: qHTS cell viability counter screen (AID 1963580). Also: nearly all actives have a fitted effect of over 45% in size. A digest of the protocol:
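Cytotoxicity counter screen: intracellular ATP read by CellTiter-Glo luminescence in the p53 reporter wells. HCT-116 p53RE-bla cells were treated for 16 h at 37 C alongside rat liver microsomes and NADPH, each 0.5 mg/mL final.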

A short description of assay [8]: p53 small molecule agonists, cell-based qHTS assay: qHTS cell viability counter screen (AID 1963581). Also: nearly all actives have a fitted effect of over 45% in size. The method in brief: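 Counter screen read by CellTiter-Glo luminescence (ATP content, 30 min at room temperature), run in the same wells as the beta-lactamase reporter read. HCT-116 p53RE-bla cells saw compounds for 16 h at 37 C.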
Assay [9] addresses 5-hydroxytryptamine receptor 2A (Homo sapiens) (UniProt P28223). Description: 5-hydroxytryptamine receptor 2A (HTR2A) small molecule antagonists, cell-based qHTS assay (AID 1963586). Also: nearly all actives have a fitted effect of over 45% in size. A digest of the protocol: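 CHO cells stably expressing human HTR2A were plated for 18 h at 37 C, then loaded with calcium dye for 1 h. Compounds were preincubated 5 min at room temperature before DOI (4 nM solution) was added. Kinetic fluorescence was read for 3 min.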

Assay [10] concerns the target Muscarinic acetylcholine receptor M1 (Homo sapiens) (UniProt P11229). Description: Cholinergic receptor muscarinic 1 (CHRM1) small molecule antagonists, cell-based qHTS assay (AID 1963588). Also: nearly all actives have a fitted effect of over 40% in size. A digest of the protocol: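 Compounds were tested at 15 concentrations in three independent runs. Dye-loaded CHRM1-CHO cells were exposed 5 min at room temperature before stimulation by acetylcholine added at 50nM. Intracellular calcium was read kinetically on FDSS for 3 min.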

For assay [11] the target is unchanged. Description: Cholinergic receptor muscarinic 1 (CHRM1) small molecule agonists, cell-based qHTS assay (AID 1963589). Also: nearly all actives have a fitted effect of over 35% in size. The method in brief: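 Agonist-mode calcium-flux screen: compounds at 15 concentrations, three independent runs, were pin-transferred onto dye-loaded human CHRM1-CHO cells. Fluorescence was then recorded kinetically every second over minutes.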

The nature of assay [12]: cAMP Responsive Elements (CRE) small molecule agonists, cell-based qHTS assay (AID 1963590). A digest of the protocol: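 Agonist mode: compound added to CRE-bla HEK 293T cells (2,000/well, 18 h after plating) for 3 h at 37 C/5% CO2. Reporter activity detected via FRET beta-lactamase substrate, 2 h room-temperature loading.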
Assay [13] can be described thus: cAMP Responsive Elements (CRE) small molecule antagonists, cell-based qHTS assay (AID 1963591; active = well fitted inhibition curve with a large enough effect in the signal ratio in the repeat runs, not every such curve was filed as active; the % refers to the signal ratio). A digest of the protocol:
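Antagonist mode: compounds are added alongside the adenylyl cyclase activator NKH477 (0.25 uM final) to CRE-bla HEK293T cells for 3 h. LiveBLAzer FRET substrate, 2 h at room temperature, reports bla expression.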

The target in assay [14] is Beta-2 adrenergic receptor (Homo sapiens) (UniProt P07550). Description: Adrenergic beta2 receptor (ADRB2) small molecule antagonists, cell-based qHTS assay (AID 1963592). Also: series mostly up to about 92 µM; nearly all actives have a fitted effect of over 50% in size. A digest of the protocol:
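Assay format: CHO-ADRB2 cells, 18-20hr seeding at 37C/5% CO2, then compound plus 1nM isoproterenol agonist mix for 0.5hr RT. Homogeneous time-resolved fluorescence cAMP detection after 1hr, expressed as 665/615 nm ratio.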

For assay [15] the target is unchanged. Description: Adrenergic beta2 receptor (ADRB2) small molecule agonists, cell-based qHTS assay (AID 1963593).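 Also: CHO cells stably overexpressing human ADRB2.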 The method in brief: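 CHO cells stably over-expressing ADRB2 were plated overnight at 37C, then dosed with compounds plus a stimulation mix containing 100uM IBMX and 25uM Ro-20-1724 for 0.5hr at room temperature. cAMP was measured by HTRF competition, 1hr.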

In assay [16] the target is D(2) dopamine receptor (Homo sapiens) (UniProt P14416). Description: Dopamine D2 receptor (DRD2) small molecule antagonists, cell-based qHTS assay (AID 1963595; active = well fitted inhibition curve with a large enough effect in the signal ratio in the repeat runs, with a control signal flat; the % refers to the signal ratio). The method in brief: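 HEK293 cells stably expressing DRD2 were preincubated with 0.1 mM Ro20-1724, then with compound for 10 min at room temperature. Cells were stimulated with 200 nM NKH477 plus 12 nM quinpirole for 30 min, and cAMP was read by HTRF.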
Sequence of D(2) dopamine receptor (Homo sapiens) (P14416 whole entry, looked up): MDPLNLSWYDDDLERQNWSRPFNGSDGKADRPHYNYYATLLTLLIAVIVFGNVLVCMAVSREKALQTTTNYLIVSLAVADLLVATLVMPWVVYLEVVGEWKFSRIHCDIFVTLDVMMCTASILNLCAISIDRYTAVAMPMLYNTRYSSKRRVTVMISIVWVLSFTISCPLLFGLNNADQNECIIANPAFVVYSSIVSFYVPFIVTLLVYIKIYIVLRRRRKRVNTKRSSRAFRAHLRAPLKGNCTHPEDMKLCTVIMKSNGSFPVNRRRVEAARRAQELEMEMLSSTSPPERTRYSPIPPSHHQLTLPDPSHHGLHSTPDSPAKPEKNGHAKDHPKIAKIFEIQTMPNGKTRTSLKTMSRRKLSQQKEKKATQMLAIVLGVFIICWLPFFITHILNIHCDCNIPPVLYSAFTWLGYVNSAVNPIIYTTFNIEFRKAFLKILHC

For assay [17], the target named is 5-hydroxytryptamine receptor 2A (Homo sapiens) (UniProt P28223). Description: 5-hydroxytryptamine receptor 2A (HTR2A) small molecule agonists, cell-based qHTS assay (AID 1963587). Also: nearly all actives have a fitted effect of over 30% in size. The method in brief:
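Kinetic calcium-flux fluorescence (2 min, 1 sec intervals) after compound addition in agonist mode. HTR2A-CHO cells were cultured 18 h, then dye-loaded 1 h at 37 C.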

For assay [18], the target named is D(2) dopamine receptor (Homo sapiens) (UniProt P14416). Description: Dopamine D2 receptor (DRD2) small molecule agonists, cell-based qHTS assay (AID 1963594). Also: nearly all actives have a fitted effect of over 35% in size. The method in brief: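 cAMP accumulation in DRD2-HEK293 cells measured by HTRF after 1 h detection; compounds added 10 min before NKH477 (200nM […]) forskolin-analogue stimulation, 30 min at room temperature, with Ro20-1724 present at 0.1 mM final.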

“And” between values parts separate entries of the source, which are not always exact repeats. Equal entries are not always repeated. Records with an inconclusive call do not appear. More than one record can exist for a structure, and the calls need not agree. The source made the active and inactive calls. Unless noted, calls follow the shape of the full dose curve.

Sequence of Gonadotropin-releasing hormone receptor (Homo sapiens) (P30968 whole entry, looked up): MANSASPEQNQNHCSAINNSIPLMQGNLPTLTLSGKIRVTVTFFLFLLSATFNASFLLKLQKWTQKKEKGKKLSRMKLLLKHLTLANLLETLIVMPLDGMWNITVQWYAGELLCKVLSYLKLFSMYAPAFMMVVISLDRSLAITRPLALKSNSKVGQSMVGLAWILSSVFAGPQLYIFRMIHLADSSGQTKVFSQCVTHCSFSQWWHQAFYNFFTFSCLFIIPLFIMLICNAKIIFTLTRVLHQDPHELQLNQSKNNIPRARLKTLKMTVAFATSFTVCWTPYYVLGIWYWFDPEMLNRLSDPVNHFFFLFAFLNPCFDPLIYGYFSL
Sequence of Muscarinic acetylcholine receptor M1 (Homo sapiens) (P11229 whole entry, looked up): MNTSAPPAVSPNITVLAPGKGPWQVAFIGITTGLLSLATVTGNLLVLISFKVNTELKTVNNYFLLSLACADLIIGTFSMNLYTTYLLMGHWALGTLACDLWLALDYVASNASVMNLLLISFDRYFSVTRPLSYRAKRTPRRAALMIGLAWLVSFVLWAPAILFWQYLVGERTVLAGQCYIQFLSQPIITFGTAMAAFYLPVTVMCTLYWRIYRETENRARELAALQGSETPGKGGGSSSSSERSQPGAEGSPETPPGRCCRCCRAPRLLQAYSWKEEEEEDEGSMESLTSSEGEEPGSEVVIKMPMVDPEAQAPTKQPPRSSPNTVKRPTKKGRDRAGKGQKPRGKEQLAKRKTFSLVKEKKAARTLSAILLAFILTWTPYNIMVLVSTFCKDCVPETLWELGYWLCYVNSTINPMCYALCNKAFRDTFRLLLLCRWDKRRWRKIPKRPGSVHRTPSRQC
Sequence of Beta-2 adrenergic receptor (Homo sapiens) (P07550 whole entry, looked up): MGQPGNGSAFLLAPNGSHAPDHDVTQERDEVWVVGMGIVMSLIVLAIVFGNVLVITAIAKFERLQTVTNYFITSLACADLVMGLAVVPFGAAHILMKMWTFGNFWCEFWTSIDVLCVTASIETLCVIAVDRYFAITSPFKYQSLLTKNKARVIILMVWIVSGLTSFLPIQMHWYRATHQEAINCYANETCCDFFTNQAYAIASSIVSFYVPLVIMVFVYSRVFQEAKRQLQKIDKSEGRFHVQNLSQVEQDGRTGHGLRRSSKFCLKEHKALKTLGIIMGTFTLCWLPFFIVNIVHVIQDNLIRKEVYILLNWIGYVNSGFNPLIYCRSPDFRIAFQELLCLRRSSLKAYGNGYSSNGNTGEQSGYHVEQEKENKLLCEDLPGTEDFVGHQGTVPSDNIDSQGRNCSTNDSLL
Sequence of 5-hydroxytryptamine receptor 2A (Homo sapiens) (P28223 whole entry, looked up): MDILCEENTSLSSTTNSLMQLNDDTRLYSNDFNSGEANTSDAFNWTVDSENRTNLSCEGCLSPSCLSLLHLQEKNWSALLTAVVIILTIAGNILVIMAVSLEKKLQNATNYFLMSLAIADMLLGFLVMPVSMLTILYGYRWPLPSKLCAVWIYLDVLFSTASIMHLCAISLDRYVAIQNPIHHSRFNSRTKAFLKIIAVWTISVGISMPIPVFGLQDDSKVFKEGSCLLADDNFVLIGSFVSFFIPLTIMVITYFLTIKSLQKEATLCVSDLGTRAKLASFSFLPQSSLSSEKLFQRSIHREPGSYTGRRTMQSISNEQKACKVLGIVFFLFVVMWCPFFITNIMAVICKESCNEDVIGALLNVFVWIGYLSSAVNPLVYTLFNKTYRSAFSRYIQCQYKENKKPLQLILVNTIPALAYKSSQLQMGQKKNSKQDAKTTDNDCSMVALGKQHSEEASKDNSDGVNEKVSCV

For `C[N+](C)(C)CC(=O)[O-]`, the Potency result in [1], in assay [2], in assay [3], in assay [4], in assay [5] and in assay [6] was “inactive” each time. Moreover, the Potency result in [7], in assay [8], in assay [9], in [10], in assay [11] and in [12] was “inactive” in each case. For the same compound, the Potency result in assay [13], in [14], in assay [15] and in [16] was “inactive” in each case.

With `CCCCCCCCCCCCCCCCCC(=O)O`, the Potency entry in assay [1], in assay [3], in assay [4], in assay [5], in [6] and in [7] was “inactive” throughout. The Potency entry in [8], in assay [9], in assay [17], in [10], in assay [12] and in assay [13] was “inactive” each time. In addition, the Potency result in assay [14], in [15], in [18] and in assay [16] was “inactive” each time. Besides, the Potency in assay [2] was 48.2 µM (active) and inactive.

As to `CC1(C)Cc2cccc(O)c2O1`, the Potency entry in assay [1], in [2], in assay [3], in assay [4], in assay [5] and in [6] was “inactive” in each case. The Potency result in assay [7], in assay [8], in assay [9], in assay [17], in [10] and in assay [11] was “inactive” throughout. For the same compound, the Potency entry in assay [12], in assay [13], in [14], in assay [18] and in [16] was “inactive” throughout.

As to `CCCCN(CCCC)SN(C)C(=O)Oc1cccc2c1OC(C)(C)C2`, the Potency result in assay [1], in assay [3], in [4], in [5], in [6] and in assay [7] was “inactive” each time. The Potency entry in assay [8], in [9], in assay [17], in [10], in assay [11] and in [14] was “inactive” each time. Moreover, the Potency entry in assay [15], in assay [18] and in assay [16] was “inactive” in each case. Also, the Potency in assay [2] is 24.7 µM (active) and 54.5 µM (active).

As to `O=c1nc(O)n(Cl)c(=O)n1Cl`, the Potency entry in assay [1], in [2], in assay [3], in [4], in assay [5] and in assay [6] was “inactive” throughout. Besides, the Potency entry in assay [7], in assay [8], in assay [17], in assay [10], in [11] and in assay [12] was “inactive” each time. Also, the Potency result in assay [13], in [14], in [15], in assay [18] and in [16] was “inactive” in each case.

As to `CCN(CC)C(=S)S`, the Potency is 27.5 µM (active) and 7.65 µM (active) and 13.7 µM (active) in [1]; 29.1 µM (active) and inactive in assay [6]. For the same compound, the Potency result in assay [2], in assay [3], in [4], in [5], in [7] and in assay [8] was “inactive” in each case. In addition, the Potency entry in assay [9], in assay [17], in assay [10], in assay [11], in assay [12] and in assay [13] was “inactive” throughout. Further, the Potency entry in assay [14], in [18] and in [16] was “inactive” throughout.

As to `CN(C)[C@@H]1C(=O)C(C(N)=O)=C(O)[C@@]2(O)C(=O)C3=C(O)c4c(O)cccc4[C@@](C)(O)[C@H]3[C@H](O)[C@@H]12`, the Potency result in assay [1], in [2], in assay [3], in [4], in assay [5] and in assay [6] was “inactive” in each case. Moreover, the Potency entry in assay [7], in [8], in assay [9], in assay [17], in assay [10] and in assay [12] was “inactive” throughout. Moreover, the Potency entry in assay [13], in assay [14], in [15] and in assay [16] was “inactive” each time.
